# Laboratory results: publication PMC4336329 (PLoS ONE, 2015)
# In all, about 310,000 compounds went through this assay and about 2,200 (0.71%) showed an effect of 50% or more. The effect is printed as a negative number. This excerpt belongs to a sample that is enriched for strong results.
# Target: human ether-à-go-go-related gene (hERG) potassium channel (human, UniProt Q12809)
# Assay: primary screen, population patch clamp on CHO cells stably expressing hERG; higher = less effect of the substance
# human ether-à-go-go-related gene (hERG) potassium channel, sequence (Q12809 whole entry, looked up): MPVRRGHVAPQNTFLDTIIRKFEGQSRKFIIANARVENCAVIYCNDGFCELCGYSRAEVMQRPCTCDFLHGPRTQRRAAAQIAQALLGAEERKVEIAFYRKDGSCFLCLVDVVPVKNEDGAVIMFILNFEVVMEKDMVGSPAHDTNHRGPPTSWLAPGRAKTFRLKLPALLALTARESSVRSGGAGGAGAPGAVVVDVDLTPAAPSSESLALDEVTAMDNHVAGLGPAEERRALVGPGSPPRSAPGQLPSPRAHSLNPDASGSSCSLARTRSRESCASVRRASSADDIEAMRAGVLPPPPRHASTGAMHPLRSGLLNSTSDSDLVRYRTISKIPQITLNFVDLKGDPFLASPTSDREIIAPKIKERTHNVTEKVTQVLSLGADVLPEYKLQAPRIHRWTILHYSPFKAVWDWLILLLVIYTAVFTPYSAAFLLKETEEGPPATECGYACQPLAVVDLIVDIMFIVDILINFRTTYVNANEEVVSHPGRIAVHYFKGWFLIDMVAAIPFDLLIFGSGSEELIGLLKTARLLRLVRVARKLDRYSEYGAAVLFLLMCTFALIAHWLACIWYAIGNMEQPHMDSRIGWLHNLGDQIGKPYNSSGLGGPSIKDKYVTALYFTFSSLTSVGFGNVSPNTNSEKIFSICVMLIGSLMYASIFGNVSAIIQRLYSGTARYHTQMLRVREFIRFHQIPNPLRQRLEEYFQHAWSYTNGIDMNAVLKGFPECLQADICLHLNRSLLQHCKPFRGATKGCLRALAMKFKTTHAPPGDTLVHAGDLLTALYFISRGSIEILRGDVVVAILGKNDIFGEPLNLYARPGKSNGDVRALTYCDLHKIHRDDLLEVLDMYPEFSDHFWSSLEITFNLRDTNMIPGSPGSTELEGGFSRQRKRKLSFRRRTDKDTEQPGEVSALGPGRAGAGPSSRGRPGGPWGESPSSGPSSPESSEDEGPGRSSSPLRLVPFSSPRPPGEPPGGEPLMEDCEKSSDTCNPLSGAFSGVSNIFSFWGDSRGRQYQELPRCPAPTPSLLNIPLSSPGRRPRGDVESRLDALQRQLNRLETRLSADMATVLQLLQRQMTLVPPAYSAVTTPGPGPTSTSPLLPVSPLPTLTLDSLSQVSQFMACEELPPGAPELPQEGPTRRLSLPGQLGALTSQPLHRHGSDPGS
row,SMILES,"hERG current change (%, negative = inhibition) at 1uM [%]"
1,Cc1cccn2c(=O)c(C=Nc3ccccc3)c(NCCO)nc12,6
2,O=C(NCc1ccco1)C1CCN(c2nc3ccccc3n2Cc2ccccc2F)CC1,-62.8
3,N#Cc1c2c(c(Nc3ccc(O)cc3)n3c1nc1ccccc13)CCC2,11.7
4,COc1ccc(O)c(CN2CCC(n3nccc3NC(=O)c3ccccc3Cl)CC2)c1,-15.4
5,O=C(NCc1cccnc1)/C(=C/c1ccccc1)NC(=O)c1ccccc1,-23.3
6,CCOC(=O)N1CCN(C(=O)/C(=C/c2cccs2)NC(=O)c2cccs2)CC1,-6.55
7,Cl.c1ccc(CNc2nc(NCc3ccccc3)c3ccccc3n2)cc1,16.8
8,CNC(=O)C1CCN(S(=O)(=O)c2c(C)noc2/C=C/c2ccc(C)cc2)CC1,10.2
9,Cc1ccc(C(=O)Nc2cccc(-c3ccc(N4CCOCC4)nn3)c2)cc1,4.57
10,S=C(Nc1ccccc1)Nc1ccc(Br)cc1,14.5
11,O=C(Cc1coc2cc3c(cc12)CCC3)NC1CCCCCCC1,0.112
12,COc1ccc(CN2C3CCCC2CC(NC(=O)Nc2cccc(C)c2)C3)cc1 (stereo not drawn),-71.5
13,Cc1ccc(NC(=O)CSc2ccccc2NC(=O)c2cccc(Cl)c2)cc1Cl,0.293
14,CS(=O)(=O)N(CC(=O)N1CCN(Cc2ccccc2)CC1)c1cccc(Cl)c1,-23
15,COc1ccc(C(=O)NC2CC3CCCC(C2)N3CC(C)C)cc1 (stereo not drawn),-13.5
16,CCCn1c(N)c(C(=O)CN(C)CC(=O)Nc2c(Cl)cccc2Cl)c(=O)[nH]c1=O,0.55
17,CC1CCCC(N2CCN(C(=O)c3ccc(F)cc3)CC2)C1 (stereo not drawn),-25
18,COc1ccc(CC2(CO)CCN(Cc3ccncc3)CC2)cc1,7.36
19,COc1ccc(N(CC(=O)O)S(=O)(=O)c2cccnc2)cc1,14.2
20,CCOC(=O)c1ccc(CNCc2ccc(C)cc2)cc1,-1.83
21,Cc1ccc2nc3c(cc(C(=O)NCCc4ccccc4)c(=N)n3CCCN3CCOCC3)c(=O)n2c1,-77.5
22,CCN1/C(=C/c2ccc3ccc(C)cc3[n+]2CC)Sc2ccccc21.[I-],-63.6
23,O=C(CNC(=O)c1ccc(Cl)cc1)OCC(=O)c1ccccc1,-0.984
24,O=C(NCCN1CCOCC1)/C(=C\c1ccc(Br)cc1)NC(=O)c1cccs1,-54

row,SMILES,"hERG current change (%, negative = inhibition) at 1uM [%]"
1,CC(OC(=O)CCCC(=O)Nc1ccc(F)cc1)C(=O)c1ccccc1 (stereo not drawn),12.7
2,Nc1nnc(SCc2nc3scc(-c4ccccc4)c3c(=O)[nH]2)s1,15.6
3,CCOc1ccccc1CN1CCN(C2CCSCC2)CC1CCO (stereo not drawn),-7.19
4,CC1CCN(CC(O)COc2ccc(F)cc2)CC1 (stereo not drawn),-13.3
5,C=CCn1c(SCC(=O)N2CCN(c3ccc(F)cc3)CC2)nnc1-c1ccco1,-67
6,Cc1cccc(-c2c3c(=O)n(C)c(=O)n(C)c3cn2-c2ccc(O)cc2)c1,13.8
7,COc1ccccc1S(=O)(=O)Cc1ccc(C(=O)NCCCN2CCN(c3ccc(F)cc3)CC2)o1,-68.3
8,Cn1c(=O)c2c(nc(SCCN3CCOCC3)n2Cc2ccccc2Cl)n(C)c1=O,-8.97
9,N=c1c(C(=O)NC2CCCCC2)cc2c(=O)n3ccccc3nc2n1Cc1ccc(F)cc1,-29.5
10,CC(C)OCCCn1c(=N)c(C(N)=S)cc2c(=O)n3ccccc3nc21,-74.5
11,CCc1noc(C)c1C(=O)NNC(=O)c1cc(OC)cc(OC)c1,9.15
12,COC(=O)c1ccccc1Nc1ccnc(Cl)n1,-6.9
13,CN1CCN(c2ccccc2NC(=O)c2cc(Br)ccc2Cl)CC1,-53.1
14,Cc1ccc(S(=O)(=O)c2cc3c(=O)n4ccccc4nc3n(CCCN3CCOCC3)c2=N)cc1C,2.37
15,O=C(CCN1CCN(c2ccccc2)CC1)Nc1ccccc1F,14.5
16,O=C(OCC(=O)N1CCCC1)c1c(Cl)ccc(Cl)c1Cl,9.45
17,COC(=O)c1[nH]c2ccc(Cl)cc2c1NC(=O)CCN1CCOCC1,9.37
18,Cn1c(=O)[nH]c(=O)c2c1nc(SCCN1CCCCC1)n2CCCc1ccccc1,-57.3
19,CN(CC(=O)NCc1ccccc1)Cc1ccc(Cl)cc1,2.36
20,CCOC(=O)C1(CCCc2ccccc2)CCN(Cc2cnn(C)c2)CC1,-46.4
21,Cn1cc(Cl)c(-c2n[nH]c(=S)n2-c2ccccc2)n1,14
22,Cc1[nH]n(-c2ccc([N+](=O)[O-])cc2)c(=O)c1C=NCCN1CCN(C(=O)c2cccc(F)c2)CC1,-78
23,CSc1ccc(-c2nc3cnccn3c2Nc2ccc3c(c2)OCO3)cc1,9.9
24,CC(C)CN1CCC(=O)N([C@H](CSc2ccc(Br)cc2)c2ccccc2)CC1,-21.5

row,SMILES,"hERG current change (%, negative = inhibition) at 1uM [%]"
1,CCOc1ccc2nc(C)cc(Nc3ccc4c(c3)OCCO4)c2c1.Cl,-47
2,Cc1ccc2sc(NNC(=O)c3ccc4c(c3)OCCO4)nc2c1C,8.2
3,O=C(CN(C(=O)CNC(=O)c1cccs1)c1ccc2c(c1)OCCO2)NC1CCCC1,-3.99
4,Fc1cccc(CCN2C(=S)NC[C@@H]2CC2CCCCC2)c1,8.53
5,Cc1cc(N2CCN(S(=O)(=O)c3ccccc3)CC2)c2ccccc2n1,-78.6
6,O=c1c(Cc2ccc(F)cc2)c(O)ccn1CCCn1ccnc1,20.5
7,COc1cc2ccccc2cc1C(=O)N1CC(C)CC(C)C1 (stereo not drawn),-3.89
8,CC(O)[C@H]1CNCCN1CCc1cccc2ccccc12 (stereo partly drawn),5.81
9,CCc1c(C)nc2ncnn2c1NCc1cccs1,6.69
10,O=c1c2ccccc2[nH]c(=S)n1CCCN1CCC(Cc2ccccc2)CC1,-52
11,O=[N+]([O-])c1ccc(OCC(O)CNCCNc2nccc(C(F)(F)F)n2)cc1 (stereo not drawn),-77.9
12,Cc1ccc(C(=O)Nc2cnc3ccccc3c2)cc1,6.66
13,Cc1cccc(NC(=O)NC2CC3CCC(C2)N3Cc2ccco2)c1 (stereo not drawn),-8.04
14,CCC1CCCCN1CCCNC(=O)c1ccc2c(c1)N(Cc1ccc(F)cc1)C(=O)c1ccccc1S2=O (stereo not drawn),-13.7
15,Cc1nc2ccccc2c(=O)n1NC(=O)/C=C/c1ccc(Br)cc1,2.25
16,Br.O=C(CN1C2=NCCCN2c2ccccc21)c1ccc([N+](=O)[O-])cc1,-54
17,O=C(Nc1ccc(F)cc1)C1CC2CCC1C2 (stereo not drawn),12.7
18,O=C(NC1CCN(Cc2ccccc2)CC1)C1CCN(S(=O)(=O)c2ccc(Cl)cc2)CC1,-16.9
19,O=C(Oc1ccc(OC(=O)c2ccncc2)cc1)c1ccncc1,0.316
20,O=C(NCc1ccco1)C1CCN(S(=O)(=O)c2ccccc2C(F)(F)F)CC1,12.6
21,COc1ccc(CN(C)CC(O)COC(c2ccc(OC)cc2)c2ccc(OC)cc2)cc1 (stereo not drawn),-80.8
22,Cl.Nc1c2c(nc3ccccc13)CCCC2,-12.6
23,O=C1c2ccccc2C(=O)N1OCc1ccc(Cl)cc1,8.72
24,Cc1cccc2cc(CN(Cc3ccc(F)cc3)C(=O)C(F)(F)F)c3nnnn3c12,30.5

row,SMILES,"hERG current change (%, negative = inhibition) at 1uM [%]"
1,CCn1c(/C=C/N(C)c2ccccc2)[n+](CC)c2ccc(Cl)cc21.[I-],-7.59
2,O=C(c1ccco1)N1CCN(C(=O)C2CC(=O)N(c3ccc(Cl)cc3)C2)CC1 (stereo not drawn),-80.2
3,CCCCn1c(SCC(=O)Nc2cccc(C)n2)nnc1-c1ccco1,-78
4,Cc1cccc(NC(=O)c2cc3c(=O)n4ccccc4nc3s2)c1,11.5
5,COc1ccc(Sc2ccc(NC(=O)c3ccccc3Cl)cc2C#N)cc1,8.52
6,Cc1ccccc1Cn1c(=O)n(CCC(=O)NCc2ccc3c(c2)OCO3)c(=O)c2ccccc21,16.7
7,O=C(NCCO)/C(=C\c1cccc([N+](=O)[O-])c1)NC(=O)c1ccco1,8.45
8,CC(C)OC(=O)c1ccc(NC(=O)c2ccco2)cc1,6.19
9,COc1ccccc1/C=C/CN1CCC(n2nccc2NC(=O)CCc2ccccc2)CC1,-24.8
10,COc1cccc(NC(=O)Nc2nnc(CC(=O)Nc3ccccc3)s2)c1,6.56
11,CCOC(=O)[C@H]1[C@H]2COc3ccc(OC)cc3[C@@H]2N2C(=O)c3cc(OC)c(OC)cc3NC(=O)[C@@]12C,5.4
12,O=C(O)c1ccc(S(=O)(=O)NCc2ccc3c(c2)OCO3)cc1,11.3
13,CCOc1ccc2nc(NCCO)[nH]c2c1,10.9
14,Cc1ccc(-c2noc(CN3CCCCC3)n2)cc1,31.5
15,Br.c1ccc(C2CNCc3c2ccc2ccccc32)cc1 (stereo not drawn),1.84
16,O=C(c1ccco1)N1CCN(CCOc2ccccc2)CC1,10.3
17,CCOc1ccc(C(=O)CCC(=O)N2CCC(C(=O)OC)CC2)cc1,10.1
18,CC1CCc2c(sc3ncnc(NCCN4CCOCC4)c23)C1 (stereo not drawn),-13.1
19,O=c1c2ccccc2[nH]c(=S)n1CCCN1CCN(c2ccccc2)CC1,14
20,CCCC(=NCCc1c(C)[nH]c2ccccc12)C1=C(O)CC(c2ccccc2)CC1=O (stereo not drawn),-11.1
21,COc1cc(O)c(C(CCN2CCCCC2)c2ccc(N(C)C)cc2)c(OC)c1 (stereo not drawn),10.3
